Among the data in PubChem BioAssay (Tox21) are Potency values, retold here.

Values joined by “and” are separate entries in the source; they are usually repeats but may differ in a detail not shown here. Identical values can stand only once. Records with an inconclusive call do not appear. The source holds several records for some structures; these can differ, active in one and inactive in another. Active and inactive are the calls of the source. Calls follow the shape of the dose curve; as a rule, active = well fitted curve in the direction sought with a large enough effect in the repeat runs; inconclusive = weak or mixed curves; inactive = no such curve, though single readings can be large; an effect the other way counts as inactive or inconclusive.

Assay [1] in a line: A CellTox Green Cytotoxicity Assay to monitor cytotoxicity in HEK293 cells - 32 hour (AID 1224881). Also: nearly all actives have a fitted effect of over 40% in size. Also: potency is read from the fitted curve at half-maximal effect. The procedure, abridged: (§1)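 Read-out: fluorescence of a cell-impermeant cyanine dye staining DNA of dead cells, proportional to cytotoxicity. HEK293, 600 cells/well with reagent, compound (23 nL DMSO) added after 5 h; reads at 0, 8, 16, 24, 32, 40 h.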
The nature of assay [2]: A CellTox Green Cytotoxicity Assay to monitor cytotoxicity in HepG2 cells - 0 hour (AID 1224882). Also: nearly all actives have a fitted effect of over 35% in size. Also: potency is read from the fitted curve at half-maximal effect. The procedure, abridged: (§2)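 HepG2, 600 cells/well premixed w/ CellTox Green; 5 h settle, 37 C/5% CO2; pintool cpd add (DMSO); 37 C, 40 h; fluorescence read at 0, 8, 16, 24, 32, 40 h.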
Assay [3] is described as follows: A CellTox Green Cytotoxicity Assay to monitor cytotoxicity in HepG2 cells - 32 hour (AID 1224883). Also: nearly all actives have a fitted effect of over 50% in size. Also: potency is read from the fitted curve at half-maximal effect. An outline of the steps: as §2
A short description of assay [4]: A CellTox Green Cytotoxicity Assay to monitor cytotoxicity in HEK293 cells - 8 hour (AID 1224884). Also: nearly all actives have a fitted effect of over 35% in size. Also: potency is read from the fitted curve at half-maximal effect. An outline of the steps:
as §1

Assay [5] is described as follows: qHTS RealTime-Glo MT Cell Viability Assay in HepG2 cells - 16 hour (AID 1224885). Also: nearly all actives have a fitted effect of over 50% in size. Also: potency is read from the fitted curve at half-maximal effect. The procedure, abridged: (§3)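 Cells + NanoLuc/prosubstrate dispensed (600 cells/well) → 5 h at 37 C/5% CO2 → compounds in DMSO transferred → 40 h incubation at 37 C, luminescence read at 0, 8, 16, 24, 32, 40 h.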
For orientation: In qHTS, concentration-response curves come from the screen itself.

A short description of assay [6]: qHTS RealTime-Glo MT Cell Viability Assay in HEK293 cells - 24 hour (AID 1224886). Also: nearly all actives have a fitted effect of over 50% in size. Also: potency is read from the fitted curve at half-maximal effect. An outline of the steps:
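Tox21 10K qHTS, HEK293, 600 cells/well, RealTime-Glo reagent co-dispensed with cells; 5 h preincubation, compound by pintool, 37 C, luminescence at 0–40 h.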

A short description of assay [7]: qHTS RealTime-Glo MT Cell Viability Assay in HEK293 cells - 8 hour (AID 1224887). Also: nearly all actives have a fitted effect of over 50% in size. Also: potency is read from the fitted curve at half-maximal effect. An outline of the steps:
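Luminescence readout at each listed time point; HEK293, 600 cells/well, RealTime-Glo MT reagent added with cells; compounds pinned (23 nL in DMSO) after 5 h at 37 C; continuous culture at 37 C.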

Assay [8] in a line: A CellTox Green Cytotoxicity Assay to monitor cytotoxicity in HEK293 cells - 16 hour (AID 1224888). Also: nearly all actives have a fitted effect of over 35% in size. Also: potency is read from the fitted curve at half-maximal effect. An outline of the steps: as §1
Assay [9] in a line: qHTS RealTime-Glo MT Cell Viability Assay in HepG2 cells - 0 hour (AID 1224889). Also: nearly all actives have a fitted effect of over 50% in size. An outline of the steps:
as §3

A short description of assay [10]: A CellTox Green Cytotoxicity Assay to monitor cytotoxicity in HepG2 cells - 8 hour (AID 1224890). Also: nearly all actives have a fitted effect of over 45% in size. Also: potency is read from the fitted curve at half-maximal effect. An outline of the steps: as §2

With `CCCCCCCCCCOC(=O)c1ccccc1C(=O)OCCCCCCCC`, the Potency entry in [1], in assay [2], in assay [3], in assay [4], in assay [5] and in assay [6] was “inactive” throughout. Also, the Potency result in assay [7], in assay [8], in assay [9] and in assay [10] was “inactive” each time.
Consider `CC(=O)Oc1cc2c(s1)CCN(C(C(=O)C1CC1)c1ccccc1F)C2` (stereo not given), for which the Potency result in assay [1], in assay [2], in assay [3], in [4], in assay [5] and in [6] was “inactive” in each case. Further, the Potency entry in assay [7], in assay [8], in assay [9] and in [10] was “inactive” throughout.
With `CCCCC/C=C\C/C=C\CCCCCCCC(=O)O`, the Potency result in assay [1], in assay [2], in assay [3], in assay [4], in assay [5] and in assay [6] was “inactive” each time. In addition, the Potency entry in assay [7], in assay [8], in [9] and in assay [10] was “inactive” each time.
For the molecule `CC(C)NC[C@@H](O)COc1ccc(CC(N)=O)cc1`, the Potency result in [1], in [2], in [3], in assay [4], in assay [5] and in assay [6] was “inactive” throughout. Further, the Potency entry in assay [7], in assay [8], in assay [9] and in [10] was “inactive” throughout.
`Cc1cccc(C)c1NC(=O)c1ccc(N)cc1`: the Potency result in assay [1], in assay [2], in assay [3], in assay [4], in assay [5] and in assay [6] was “inactive” throughout. For the same molecule, the Potency result in assay [7], in assay [8], in assay [9] and in [10] was “inactive” throughout.
With `Cc1cc(C)c(/C=C2\C(=O)Nc3ccccc32)[nH]1`, the Potency was 10.7 µM (active) in assay [1]; 10.7 µM (active) in assay [2]; 19 µM (active) in assay [3]; 16.9 µM (active) in assay [4]; 10.7 µM (active) in assay [8]; 19 µM (active) in [10]. Further, the Potency result in [5], in [6], in assay [7] and in [9] was “inactive” in each case.
In the case of `O=C(O)c1cccc(C(F)(F)F)c1`, the Potency result in assay [1], in [2], in assay [3], in [4], in [5] and in [6] was “inactive” each time. Besides, the Potency entry in assay [7], in assay [8], in [9] and in assay [10] was “inactive” throughout.
In the case of `CCC(C)[O-].CCC(C)[O-].CCOC(=O)/C=C(/C)[O-].[Al+3]`, the Potency entry in assay [1], in assay [2], in assay [3], in assay [4], in assay [5] and in assay [6] was “inactive” throughout. Further, the Potency entry in [7], in assay [8], in assay [9] and in [10] was “inactive” in each case.
On to `O=C(O)c1ccc2cc(C(=O)O)ccc2c1`, for which the Potency result in assay [1], in assay [2], in [3], in assay [4], in [5] and in assay [6] was “inactive” each time. Moreover, the Potency result in [7], in assay [8], in [9] and in assay [10] was “inactive” in each case.
`OC/C=C/CO`: the Potency entry in assay [1], in assay [2], in assay [3], in assay [4], in assay [5] and in assay [6] was “inactive” each time. Besides, the Potency entry in [7], in assay [8], in [9] and in assay [10] was “inactive” in each case.
Regarding `CC(C)(c1cc(Br)c(OCC(Br)CBr)c(Br)c1)c1cc(Br)c(OCC(Br)CBr)c(Br)c1` (stereo not given), the Potency result in assay [1], in assay [2], in assay [3], in [4], in assay [5] and in assay [6] was “inactive” in each case. The Potency entry in assay [7], in assay [8], in assay [9] and in assay [10] was “inactive” each time.
As for `NC(=S)NC(N)=S`, the Potency result in [1], in [2], in assay [3], in [4], in assay [5] and in assay [6] was “inactive” each time. Besides, the Potency entry in assay [7], in [8], in assay [9] and in [10] was “inactive” each time.
`COc1cccc2c1C(=O)c1c(O)c3c(c(O)c1C2=O)C[C@@](O)(C(C)=O)C[C@@H]3O[C@H]1C[C@H](N)[C@H](O)[C@H](C)O1`: the Potency in [1] is 43.9 µM (active) and inactive; in assay [3], “inactive and 30.1 nM (active)”; in [4] it was 39.1 µM (active); in assay [5], 43.9 µM (active) and 23.9 µM (active); in assay [6] it was 110 nM (active) and 4.8 nM (active); in assay [7], 15.6 µM (active) and 21.3 µM (active). In addition, the Potency is 39.1 µM (active) in [8] and 55.3 µM (active) in assay [10]. For the same molecule, the Potency entry in assay [2] and in [9] was “inactive” each time.
Turning to `CN(C)c1ccc(C(=C2C=CC(=[N+](C)C)C=C2)c2ccc(N(C)C)cc2)cc1`, the Potency result in assay [1], in assay [2], in [4], in assay [8], in assay [9] and in assay [10] was “inactive” in each case. For the same molecule, the Potency in assay [3] is 10.9 µM (active) and 11 µM (active) and 19 µM (active); in [5], 21.8 µM (active) and 24.5 µM (active); in assay [6], 5.47 µM (active) and 7.76 µM (active) and 3.01 µM (active); in [7], 21.8 µM (active) and 43.6 µM (active).
For the molecule `CC(C)CCCCCOC(=O)CCS`, the Potency result in assay [1], in [2], in [3], in assay [4], in [5] and in [6] was “inactive” throughout. Besides, the Potency entry in [7], in assay [8], in assay [9] and in assay [10] was “inactive” throughout.
Consider `OCC(F)(F)F`, for which the Potency result in assay [1], in assay [2], in assay [3], in assay [4], in assay [5] and in [6] was “inactive” in each case. Moreover, the Potency entry in assay [7], in [8], in [9] and in assay [10] was “inactive” throughout.
Turning to `CCC(C)(CCC(C)C)C(=O)[O][Sn]([CH3])([CH3])[O]C(=O)C(C)(CC)CCC(C)C` (stereo not given), the Potency entry in assay [1], in [2], in [3], in [4], in assay [5] and in [6] was “inactive” each time. The Potency result in assay [7], in [8], in [9] and in [10] was “inactive” each time.
Regarding `Cc1nc2n(c(=O)c1CCN1CCC(c3noc4cc(F)ccc34)CC1)CCCC2`, the Potency result in [1], in assay [2], in [3], in [4], in assay [5] and in assay [8] was “inactive” each time. Further, the Potency result in assay [9] and in assay [10] was “inactive” in each case. Also, the Potency in [6] was 3.38 µM (active); in assay [7], 3.01 µM (active).
Take `OC[C@@H](O)[C@@H](O)CO`: the Potency entry in [1], in [2], in assay [3], in [4], in assay [5] and in [6] was “inactive” each time. Also, the Potency entry in assay [7], in assay [8], in assay [9] and in [10] was “inactive” each time.
Consider `C#CC1(O)CC[C@H]2[C@@H]3CCC4=CCCC[C@@H]4[C@H]3CC[C@@]21C` (stereo not given in full), for which the Potency in [1] was 24.5 µM (active) and 21.3 µM (active); in [3], 34.7 µM (active) and 19 µM (active); in assay [4] it was 17.4 µM (active) and 23.9 µM (active); in [5], 23.9 µM (active); in [6], 17.4 µM (active) and 16.9 µM (active); in assay [7], 21.3 µM (active). The Potency in assay [8] is 24.5 µM (active) and 21.3 µM (active); in assay [10], 24.5 µM (active) and 21.3 µM (active). Moreover, the Potency entry in assay [2] and in [9] was “inactive” each time.
